Results published in PubChem BioAssay AID2284358 (EPA ToxCast).
Results filed as inconclusive are left out. Active and inactive are the calls of the source. Rule for the calls: active = hit-call score of the fitted dose curve at least 0.9, where 1 is the maximum; inconclusive = response in the unintended direction; inactive = score below 0.9.

molecular target: zebrafish Retinoid X Receptor beta (RXRb), rxrba (gene 30530) (UniProt Q7SYN5); assay: ATG_zfRXRb_EcoTox2: Attagene TRANS-FACTORIAL EcoTox-2 HepG2 Assay for zebrafish Retinoid X Receptor beta (RXRb)
Sequence (Q7SYN5 whole entry, looked up): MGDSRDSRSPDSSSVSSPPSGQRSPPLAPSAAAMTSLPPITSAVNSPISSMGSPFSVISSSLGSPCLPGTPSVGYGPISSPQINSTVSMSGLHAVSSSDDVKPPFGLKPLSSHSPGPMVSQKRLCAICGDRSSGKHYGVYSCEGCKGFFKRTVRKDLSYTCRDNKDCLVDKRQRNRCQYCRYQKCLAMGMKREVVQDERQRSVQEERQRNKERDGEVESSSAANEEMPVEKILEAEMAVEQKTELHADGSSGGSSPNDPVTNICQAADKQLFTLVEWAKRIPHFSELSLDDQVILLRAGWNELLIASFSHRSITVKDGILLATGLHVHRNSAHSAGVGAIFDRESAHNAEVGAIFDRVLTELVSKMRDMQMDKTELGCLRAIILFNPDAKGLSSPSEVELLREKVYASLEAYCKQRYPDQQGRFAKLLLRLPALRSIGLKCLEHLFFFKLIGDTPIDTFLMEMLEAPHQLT
Procedure: ATG_EcoTox2 is a cell-based, multiplexed assay created by modifying the existing Attagene TRANS-FACTORIAL system to include a panel of nuclear receptors from some or all the following species: human (Homo sapiens), african clawed frog (Xenopus laevis), rainbow trout (Oncorhynchus mykiss), japanese medaka (Oryzias latipes), and zebrafish (Danio rerio). The ECOTOX2-FACTORIAL format uses HepG2, a human liver cell line, with measurements taken at 24 hours after chemical dosing in a 24-well plate. ATG_zfRXRb_EcoTox2 is one of 29 assay components calculated in the ATG_EcoTox2 assay. It is designed to make measurements of mRNA induction, a form of inducible reporter, as detected with fluorescence intensity signals by Reverse transcription polymerase chain reaction (RT-PCR) and Capillary electrophoresis technology.The assay endpoint ATG_zfRXRb_EcoTox2 was analyzed in the positive analysis fitting direction relative to DMSO as the negative control and baseline of activity. Using a type of inducible reporter, measures of mRNA for gain-of-signal activity can be used to understand the reporter gene at the transcription factor-level as they relate to the gene RXRb. Furthermore, this assay endpoint can be referred to as a primary readout, because this assay has produced multiple assay endpoints where this one serves a reporter gene function. […]
Human liver HepG2 cells are transiently transfected with multiple reporter transcription units (MRTUs) in 6-well plates using FuGene 6 reagent (Roche; 3 ml FuGene/1 mg DNA). […] A major difference between the CIS and TRANS system is that in CIS activities of endogenous TFs are measured, whereas the TRANS assay evaluates changes in activities of exogenous, chimeric NR-Gal4 proteins. […] The fragments were purified using Qiaquick PCR columns (Qiagen), analyzed on an ABI 3130xL genetic analyzer (Applied Biosystems) with peak positions identified by using a set of X-rhodamine (ROX)-labeled MapMarker1000 molecular weight standards (BioVentures). […]

**Q.** How did the outcome turn out when `O=S(=O)(O)C(F)(F)C(F)(F)C(F)(F)C(F)(F)C(F)(F)C(F)(F)F` was run?
**A.** inactive

**Q.** Which outcome does the source give for `O=P(Oc1ccccc1)(Oc1ccccc1)Oc1ccccc1` here?
**A.** inactive

**Q.** Which AC50 does the source give for `[Cl][Sn]([c]1ccccc1)([c]1ccccc1)[c]1ccccc1` here?
**A.** 95.2 nM (active)
